# Source: ChEMBL document CHEMBL1961873, “Compounds: GSK PKIS; Assays: Nanosyn kinase panel” (2012)
# What was measured:
# [1] = biological target: Mast/stem cell growth factor receptor Kit (Homo sapiens) (UniProt P10721); details: at 1 µM
# [2] = tested on: Mast/stem cell growth factor receptor Kit (Homo sapiens), P10721 [D816V]; details: at 0.1 µM
# [3] = tested on: Mast/stem cell growth factor receptor Kit (Homo sapiens), P10721 [D816V]; details: at 1 µM
# [4] = tested on: Mast/stem cell growth factor receptor Kit (Homo sapiens), P10721 [T670I]; details: at 0.1 µM
# [5] = tested on: Mast/stem cell growth factor receptor Kit (Homo sapiens), P10721 [T670I]; details: at 1 µM
# [6] = tested on: Mast/stem cell growth factor receptor Kit (Homo sapiens), P10721 [V560G]; details: at 0.1 µM
# [7] = tested on: Mast/stem cell growth factor receptor Kit (Homo sapiens), P10721 [V560G]; details: at 1 µM
# [8] = biological target: Tyrosine-protein kinase Lck (Homo sapiens) (UniProt P06239); details: at 0.1 µM
# [9] = biological target: Tyrosine-protein kinase Lck (Homo sapiens) (UniProt P06239); details: at 1 µM
# [10] = biological target: Leukocyte tyrosine kinase receptor (Homo sapiens) (UniProt P29376); details: at 0.1 µM
# [11] = biological target: Leukocyte tyrosine kinase receptor (Homo sapiens) (UniProt P29376); details: at 1 µM
# [12] = biological target: Tyrosine-protein kinase Lyn (Homo sapiens) (UniProt P07948); details: at 0.1 µM
# [13] = biological target: Tyrosine-protein kinase Lyn (Homo sapiens) (UniProt P07948); details: at 1 µM
# [14] = biological target: Tyrosine-protein kinase Lyn (Homo sapiens) (UniProt P07948); details: at 0.1 µM; remark: listed apart in the source
# [15] = biological target: Tyrosine-protein kinase Lyn (Homo sapiens) (UniProt P07948); details: at 1 µM; remark: listed apart in the source
# [16] = biological target: T1, Tyrosine-protein kinase Mer (Homo sapiens) (UniProt Q12866); details: at 0.1 µM
# T1 sequence (whole entry): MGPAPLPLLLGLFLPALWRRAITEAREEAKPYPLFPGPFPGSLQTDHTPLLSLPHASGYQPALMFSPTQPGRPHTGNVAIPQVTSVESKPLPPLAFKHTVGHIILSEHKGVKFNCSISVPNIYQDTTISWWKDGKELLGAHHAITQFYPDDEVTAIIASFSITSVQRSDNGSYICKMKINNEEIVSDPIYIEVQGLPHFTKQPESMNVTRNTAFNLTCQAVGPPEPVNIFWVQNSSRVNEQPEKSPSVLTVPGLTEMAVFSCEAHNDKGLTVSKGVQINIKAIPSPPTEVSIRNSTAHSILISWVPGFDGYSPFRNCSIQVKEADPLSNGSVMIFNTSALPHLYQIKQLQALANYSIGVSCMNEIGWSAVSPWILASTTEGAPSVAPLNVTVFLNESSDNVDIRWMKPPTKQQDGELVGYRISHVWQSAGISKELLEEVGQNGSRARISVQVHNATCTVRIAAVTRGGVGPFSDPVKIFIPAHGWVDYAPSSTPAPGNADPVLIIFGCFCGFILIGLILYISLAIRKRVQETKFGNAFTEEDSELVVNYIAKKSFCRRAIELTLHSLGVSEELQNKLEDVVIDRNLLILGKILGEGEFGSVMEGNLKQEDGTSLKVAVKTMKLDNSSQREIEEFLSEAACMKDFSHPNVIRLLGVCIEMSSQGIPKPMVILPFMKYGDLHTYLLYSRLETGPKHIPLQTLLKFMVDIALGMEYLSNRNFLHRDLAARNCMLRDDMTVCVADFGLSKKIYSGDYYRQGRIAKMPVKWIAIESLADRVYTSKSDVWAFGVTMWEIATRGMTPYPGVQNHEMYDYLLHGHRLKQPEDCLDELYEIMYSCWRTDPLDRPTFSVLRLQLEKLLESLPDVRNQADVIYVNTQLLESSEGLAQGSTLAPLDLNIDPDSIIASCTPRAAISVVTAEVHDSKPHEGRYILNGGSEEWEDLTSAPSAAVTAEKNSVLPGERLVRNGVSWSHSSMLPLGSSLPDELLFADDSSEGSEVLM
# [17] = biological target: T1, Tyrosine-protein kinase Mer (Homo sapiens); details: at 1 µM
# [18] = biological target: Hepatocyte growth factor receptor (Homo sapiens) (UniProt P08581); details: at 0.1 µM
# [19] = biological target: Hepatocyte growth factor receptor (Homo sapiens) (UniProt P08581); details: at 1 µM
# [20] = biological target: T2, Muscle, skeletal receptor tyrosine-protein kinase (Homo sapiens) (UniProt O15146); details: at 0.1 µM;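 note: values are mean inhibition of MuSK from the GSK PKIS kinase screening panel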
# T2 sequence (whole entry): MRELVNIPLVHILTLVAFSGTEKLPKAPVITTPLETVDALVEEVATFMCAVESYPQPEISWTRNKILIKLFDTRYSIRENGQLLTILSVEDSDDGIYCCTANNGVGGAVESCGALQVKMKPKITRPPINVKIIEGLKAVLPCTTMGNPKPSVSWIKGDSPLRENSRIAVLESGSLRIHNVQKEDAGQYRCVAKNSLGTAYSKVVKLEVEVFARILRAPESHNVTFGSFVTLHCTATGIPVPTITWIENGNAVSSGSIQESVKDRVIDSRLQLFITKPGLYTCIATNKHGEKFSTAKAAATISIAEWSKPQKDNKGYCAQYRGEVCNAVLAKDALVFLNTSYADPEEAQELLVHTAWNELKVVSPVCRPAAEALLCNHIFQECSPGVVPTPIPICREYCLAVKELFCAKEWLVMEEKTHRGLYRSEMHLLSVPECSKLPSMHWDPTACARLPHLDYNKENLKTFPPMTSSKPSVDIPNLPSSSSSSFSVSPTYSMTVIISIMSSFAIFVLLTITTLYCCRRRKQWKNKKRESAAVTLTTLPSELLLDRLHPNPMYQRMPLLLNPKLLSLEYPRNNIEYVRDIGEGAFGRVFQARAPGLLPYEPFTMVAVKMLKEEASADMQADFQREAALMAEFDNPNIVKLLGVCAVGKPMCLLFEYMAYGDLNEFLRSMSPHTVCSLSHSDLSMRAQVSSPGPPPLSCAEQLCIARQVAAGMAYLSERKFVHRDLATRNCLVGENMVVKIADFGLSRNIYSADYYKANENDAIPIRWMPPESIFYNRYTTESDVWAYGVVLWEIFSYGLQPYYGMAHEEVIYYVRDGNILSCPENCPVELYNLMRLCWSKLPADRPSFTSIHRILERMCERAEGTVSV
# Chain of Hepatocyte growth factor receptor (Homo sapiens) (P08581 whole entry): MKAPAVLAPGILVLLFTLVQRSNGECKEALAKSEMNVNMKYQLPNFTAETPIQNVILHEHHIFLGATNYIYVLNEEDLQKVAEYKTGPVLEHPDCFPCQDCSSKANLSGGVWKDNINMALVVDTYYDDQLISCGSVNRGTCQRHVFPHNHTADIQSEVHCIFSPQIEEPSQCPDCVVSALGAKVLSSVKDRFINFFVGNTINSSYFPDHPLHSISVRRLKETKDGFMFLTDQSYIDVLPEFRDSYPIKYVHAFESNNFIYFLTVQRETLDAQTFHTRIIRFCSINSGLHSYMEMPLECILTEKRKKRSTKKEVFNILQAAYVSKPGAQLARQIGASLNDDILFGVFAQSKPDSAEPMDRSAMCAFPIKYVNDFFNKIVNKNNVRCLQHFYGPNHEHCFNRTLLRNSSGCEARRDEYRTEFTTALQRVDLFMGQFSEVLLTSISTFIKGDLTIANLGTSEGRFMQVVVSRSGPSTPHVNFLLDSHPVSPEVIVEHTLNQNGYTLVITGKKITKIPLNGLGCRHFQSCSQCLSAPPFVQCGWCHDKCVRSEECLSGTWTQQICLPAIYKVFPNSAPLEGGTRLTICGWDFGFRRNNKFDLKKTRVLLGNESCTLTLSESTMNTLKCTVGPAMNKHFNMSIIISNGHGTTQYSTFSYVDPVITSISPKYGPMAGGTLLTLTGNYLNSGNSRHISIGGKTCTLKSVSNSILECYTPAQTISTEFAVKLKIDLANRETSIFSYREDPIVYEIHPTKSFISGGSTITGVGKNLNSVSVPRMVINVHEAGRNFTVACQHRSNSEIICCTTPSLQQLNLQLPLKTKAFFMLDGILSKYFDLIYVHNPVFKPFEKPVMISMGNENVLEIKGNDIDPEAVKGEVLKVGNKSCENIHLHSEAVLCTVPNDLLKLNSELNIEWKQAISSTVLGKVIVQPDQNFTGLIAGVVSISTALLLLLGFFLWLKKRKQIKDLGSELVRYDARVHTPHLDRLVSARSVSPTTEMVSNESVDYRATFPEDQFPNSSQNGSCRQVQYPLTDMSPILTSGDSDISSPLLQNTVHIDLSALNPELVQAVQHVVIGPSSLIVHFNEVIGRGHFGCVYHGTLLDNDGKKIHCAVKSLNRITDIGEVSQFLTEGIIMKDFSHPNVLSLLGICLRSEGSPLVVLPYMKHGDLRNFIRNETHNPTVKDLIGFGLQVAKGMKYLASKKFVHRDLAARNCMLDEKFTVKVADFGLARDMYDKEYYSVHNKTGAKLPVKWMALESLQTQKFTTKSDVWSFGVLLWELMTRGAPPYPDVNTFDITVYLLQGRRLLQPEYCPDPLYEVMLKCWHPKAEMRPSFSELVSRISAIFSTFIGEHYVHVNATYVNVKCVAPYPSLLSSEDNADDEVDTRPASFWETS
# Chain of Leukocyte tyrosine kinase receptor (Homo sapiens) (P29376 whole entry): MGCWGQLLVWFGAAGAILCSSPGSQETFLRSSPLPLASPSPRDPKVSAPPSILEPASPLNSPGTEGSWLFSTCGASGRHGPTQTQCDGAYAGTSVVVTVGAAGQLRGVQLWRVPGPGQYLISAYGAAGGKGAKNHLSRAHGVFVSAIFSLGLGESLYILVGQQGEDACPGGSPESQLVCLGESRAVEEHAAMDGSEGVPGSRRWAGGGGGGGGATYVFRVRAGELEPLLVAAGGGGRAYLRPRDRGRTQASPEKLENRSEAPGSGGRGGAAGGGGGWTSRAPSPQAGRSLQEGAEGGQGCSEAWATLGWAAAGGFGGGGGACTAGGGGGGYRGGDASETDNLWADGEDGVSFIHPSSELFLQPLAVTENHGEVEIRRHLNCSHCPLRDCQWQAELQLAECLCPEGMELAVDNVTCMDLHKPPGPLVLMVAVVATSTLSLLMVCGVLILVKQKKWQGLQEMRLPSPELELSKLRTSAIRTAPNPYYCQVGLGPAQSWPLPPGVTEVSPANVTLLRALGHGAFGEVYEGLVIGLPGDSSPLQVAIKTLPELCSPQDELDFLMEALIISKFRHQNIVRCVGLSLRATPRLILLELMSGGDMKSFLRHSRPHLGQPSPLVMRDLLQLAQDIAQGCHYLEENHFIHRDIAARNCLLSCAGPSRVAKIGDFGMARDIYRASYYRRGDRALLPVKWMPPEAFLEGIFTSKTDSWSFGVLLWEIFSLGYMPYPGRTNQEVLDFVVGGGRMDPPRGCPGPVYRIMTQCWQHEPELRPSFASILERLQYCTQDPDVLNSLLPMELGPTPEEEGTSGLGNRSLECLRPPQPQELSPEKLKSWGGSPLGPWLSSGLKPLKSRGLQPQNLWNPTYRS
# Chain of Mast/stem cell growth factor receptor Kit (Homo sapiens), P10721 [V560G] (P10721 whole entry V560G): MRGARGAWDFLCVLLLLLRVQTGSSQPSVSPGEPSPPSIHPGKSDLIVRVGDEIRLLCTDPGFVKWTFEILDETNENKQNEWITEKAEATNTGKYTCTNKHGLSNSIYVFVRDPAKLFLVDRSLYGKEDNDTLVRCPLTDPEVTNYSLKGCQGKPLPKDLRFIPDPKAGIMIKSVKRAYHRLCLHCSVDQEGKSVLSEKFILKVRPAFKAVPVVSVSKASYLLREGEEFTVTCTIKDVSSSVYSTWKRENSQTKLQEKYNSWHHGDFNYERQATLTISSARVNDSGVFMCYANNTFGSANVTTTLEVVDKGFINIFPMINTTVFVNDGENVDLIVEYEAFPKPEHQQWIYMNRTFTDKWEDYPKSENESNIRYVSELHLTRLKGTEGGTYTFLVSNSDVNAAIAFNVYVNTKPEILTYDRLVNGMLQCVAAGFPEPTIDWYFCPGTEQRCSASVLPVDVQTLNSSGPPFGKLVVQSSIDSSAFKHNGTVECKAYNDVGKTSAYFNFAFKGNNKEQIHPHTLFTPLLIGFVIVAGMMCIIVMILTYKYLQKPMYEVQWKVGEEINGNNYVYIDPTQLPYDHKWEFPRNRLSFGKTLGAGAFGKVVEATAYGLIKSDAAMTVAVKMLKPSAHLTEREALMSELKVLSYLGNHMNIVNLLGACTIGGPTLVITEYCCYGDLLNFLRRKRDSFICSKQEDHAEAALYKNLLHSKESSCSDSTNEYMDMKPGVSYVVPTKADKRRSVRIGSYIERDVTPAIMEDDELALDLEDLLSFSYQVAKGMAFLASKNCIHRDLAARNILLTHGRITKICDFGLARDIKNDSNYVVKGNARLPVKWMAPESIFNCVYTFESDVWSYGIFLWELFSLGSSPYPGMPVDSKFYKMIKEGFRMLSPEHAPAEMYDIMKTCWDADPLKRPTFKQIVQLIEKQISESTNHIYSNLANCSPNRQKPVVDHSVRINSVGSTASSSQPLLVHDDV
# Chain of Mast/stem cell growth factor receptor Kit (Homo sapiens) (P10721 whole entry): as the sequence (P10721 whole entry V560G) above, with G560V counted along it
# Chain of Tyrosine-protein kinase Lck (Homo sapiens) (P06239 2-509 limits assumed): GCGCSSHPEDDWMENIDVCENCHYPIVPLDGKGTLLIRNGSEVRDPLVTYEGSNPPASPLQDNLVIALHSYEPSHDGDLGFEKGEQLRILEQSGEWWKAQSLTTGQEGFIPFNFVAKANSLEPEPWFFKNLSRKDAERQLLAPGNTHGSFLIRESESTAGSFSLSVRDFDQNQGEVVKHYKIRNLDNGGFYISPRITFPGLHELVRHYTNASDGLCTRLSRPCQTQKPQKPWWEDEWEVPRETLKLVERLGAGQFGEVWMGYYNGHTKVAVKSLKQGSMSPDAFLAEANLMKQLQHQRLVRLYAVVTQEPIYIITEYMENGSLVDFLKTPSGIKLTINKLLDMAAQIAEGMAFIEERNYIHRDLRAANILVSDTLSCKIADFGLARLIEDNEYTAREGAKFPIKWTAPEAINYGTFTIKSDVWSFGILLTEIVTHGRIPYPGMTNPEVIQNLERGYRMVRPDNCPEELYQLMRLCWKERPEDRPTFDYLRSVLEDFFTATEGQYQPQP
# Chain of Tyrosine-protein kinase Lyn (Homo sapiens) (P07948 2-512 limits assumed): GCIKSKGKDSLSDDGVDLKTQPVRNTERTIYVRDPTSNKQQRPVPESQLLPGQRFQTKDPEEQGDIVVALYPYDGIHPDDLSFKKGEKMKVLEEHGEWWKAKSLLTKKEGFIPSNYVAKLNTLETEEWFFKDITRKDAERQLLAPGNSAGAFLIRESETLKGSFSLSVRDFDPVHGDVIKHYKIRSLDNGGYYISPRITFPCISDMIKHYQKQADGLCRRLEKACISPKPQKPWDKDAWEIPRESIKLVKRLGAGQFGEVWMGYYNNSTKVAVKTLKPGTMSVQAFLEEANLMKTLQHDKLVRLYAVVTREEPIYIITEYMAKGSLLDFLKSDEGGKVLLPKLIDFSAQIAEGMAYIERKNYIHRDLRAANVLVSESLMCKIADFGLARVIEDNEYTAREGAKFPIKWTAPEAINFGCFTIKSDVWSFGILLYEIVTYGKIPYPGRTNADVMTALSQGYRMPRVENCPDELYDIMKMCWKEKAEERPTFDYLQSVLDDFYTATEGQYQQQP
# Chain of Mast/stem cell growth factor receptor Kit (Homo sapiens), P10721 [D816V] (P10721 whole entry D816V): as the sequence (P10721 whole entry V560G) above, with G560V, D816V counted along it
# Chain of Mast/stem cell growth factor receptor Kit (Homo sapiens), P10721 [T670I] (P10721 whole entry T670I): as the sequence (P10721 whole entry V560G) above, with G560V, T670I counted along it
SMILES,inhibition [1] [%],inhibition [2] [%],inhibition [3] [%],inhibition [4] [%],inhibition [5] [%],inhibition [6] [%],inhibition [7] [%],inhibition [8] [%],inhibition [9] [%],inhibition [10] [%],inhibition [11] [%],inhibition [12] [%],inhibition [13] [%],inhibition [14] [%],inhibition [15] [%],inhibition [16] [%],inhibition [17] [%],inhibition [18] [%],inhibition [19] [%],inhibition [20] [%]
COc1cc(/C=N/Nc2ncnc3[nH]ncc23)ccc1O,49.4,8.85,12.9,0.9,7.67,1.4,6.17,12.5,54.7,4.08,12.2,16.8,63.9,12.6,59.6,1.2,9.92,1.87,14.9,5.09
CS(=O)(=O)CCNCc1ccc(-c2ccc3ncnc(Nc4ccc(OCc5ccccc5)c(C(F)(F)F)c4)c3c2)o1,4.84,2.36,4.65,3.39,2.42,1.13,-2.89,3.56,5.95,3.91,3.64,4.35,10.4,2.65,2.28,-0.65,1.81,0.49,5.8,1.44
CNC(=O)c1cc(-c2ccc(F)cc2)cc(-c2ccc(S(=O)(=O)N3CCCC3)cc2)c1N,3.53,3.32,1.27,3.02,1.68,-2.57,1.97,2.58,2.91,2.81,3.29,2.72,2.56,1.59,1.39,0.74,2.3,3.93,5.04,2.8
CCn1c(-c2nonc2N)nc2c(C#CC(C)(C)O)nc(OC[C@H](N)c3ccccc3)cc21,1.58,1.78,10,0.36,0.72,3.28,-0.5,2.85,3.65,5.32,17.1,4.19,4.52,2.36,4.2,5.78,3.59,6.32,1.76,0.54
CCc1nn2ncccc2c1-c1ccnc(NC2CC2)n1,7.72,0.04,1.83,1.32,2.12,0.78,3.12,2.82,6.75,3.02,3.47,2.13,2.84,2.22,3.39,3.92,4.58,6.93,4.86,1.52
Fc1cccc(COc2ccc(Nc3ncnc4sc(-c5ccco5)cc34)cc2Cl)c1,6.21,3.37,6.34,2.63,3.7,-0.3,0.57,3.21,5.67,3.44,4.08,3.59,4.38,2.97,2.48,0.45,3.51,3.09,4.96,4.4
COc1ccc2[nH]c3c4[nH]c5ccc(OC)cc5c4c4c(c3c2c1)C(=O)NC4=O,79.9,31.6,75.4,6.78,44.2,3.53,31.2,4.72,21.1,37.8,78.3,10.8,35.3,7.67,31.5,10.7,50.1,10.5,19.8,4.97
CCOc1ccc2c(-c3ccnc(Nc4cccc(C(F)(F)F)c4)n3)cnn2n1,17.8,0.23,2.91,1.24,3.49,-1.27,0.29,2.98,7.3,2.51,1.96,4.33,4.33,3.97,3.17,0.97,3.35,3.01,3.51,2.25
CC(=O)NCc1cccc(C#Cc2cncnc2Nc2ccc(OCc3cccc(F)c3)c(Cl)c2)c1,0.4,-2.07,-2.37,1.52,1.39,1.82,-0.41,0.34,1.6,1.56,0.67,-0.07,-0.62,-0.59,-1.18,0.61,2.93,4.9,1.83,-0.6
COc1cc2ncn(-c3cc(OCc4ccccc4C(F)(F)F)c(C(=O)N(C)C)s3)c2cc1OC,3.36,0.31,3.99,-0.65,1.38,-2.81,1.25,2.04,11.2,1.37,1.07,0.76,10.9,0.93,8.58,1.59,2.36,1.4,-4.49,-0.19
Cc1ccc(O)cc1Nc1ccnc2cc(-c3ccccn3)ccc12,43.1,23.5,73.7,4.94,3.09,3.25,41.2,33.6,76.6,10.9,49.7,72.8,94.3,65.2,91.9,1.35,4.24,11.7,5.41,3.21
COc1ccc(CNC(=O)c2ccc(-c3cc(-c4nnc(C)o4)ccc3C)cc2)cc1,6.51,-5.34,4.89,2.12,3.18,4.68,4.58,0.44,3.44,1.41,4.21,4.62,7.5,2.67,7.12,3.37,3.49,11.8,10.3,3.25
CCn1cc(-c2ccnc3[nH]ccc23)c(-c2cccc(NC(=O)Nc3ccc(OCc4ccccc4)cc3)c2)n1,-0.41,1.35,-0.05,-1.41,-1.25,-1.87,-1.14,2.58,21.8,1.35,-0.91,5.25,19.4,2.62,13.6,0.66,8.39,9.54,46.4,-1.52
